Rows were chosen to be rich in hits. Some 5.4% of all compounds tested hit in one or more screens of this group.
PP5 primary: blocks human protein phosphatase 5 activity. P53041. purified PP5c, OMFP substrate fluorescence. inhibition, % at 6.7 µM. hit rate 0.18% among 320,000. AID 1987;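 active means inhibition above the campaign's mean inhibition across all tested compounds plus 3 SD, cut at about 9.5% in these data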
Target sequence (P53041 whole entry, looked up): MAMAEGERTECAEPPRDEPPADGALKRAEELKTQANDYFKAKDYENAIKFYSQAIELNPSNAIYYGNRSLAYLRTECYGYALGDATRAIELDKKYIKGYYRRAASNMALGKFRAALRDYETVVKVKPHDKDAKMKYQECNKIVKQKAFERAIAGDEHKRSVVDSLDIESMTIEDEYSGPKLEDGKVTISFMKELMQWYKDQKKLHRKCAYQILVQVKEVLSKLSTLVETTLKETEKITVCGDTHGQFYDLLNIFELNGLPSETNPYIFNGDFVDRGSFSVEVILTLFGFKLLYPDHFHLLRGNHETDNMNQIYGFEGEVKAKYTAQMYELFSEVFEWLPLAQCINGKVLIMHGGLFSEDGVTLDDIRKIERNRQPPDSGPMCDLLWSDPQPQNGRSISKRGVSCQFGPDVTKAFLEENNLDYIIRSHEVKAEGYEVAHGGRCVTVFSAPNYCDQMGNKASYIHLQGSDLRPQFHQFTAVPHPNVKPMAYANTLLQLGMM
ALR H2O2 inh: human ALR oxidase inhibition via reduced H2O2. inhibition, % (test concentration not listed). purified ALR, DTT oxidation, H2O2 HRP-luminol luminescence. AID 485317. hit rate 3.8% among 290,000;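 active means mean replicate inhibition above about 79%, with every replicate also reaching it, limit read from the data; inconclusive means only one of the two criteria met; inactive means mean below limit and not every replicate reaching it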
CSC inhib: cancer stem cell inhibition; cancer stem cell-like cells viability, luminescence; inhibition, % at 7.5 µM; hit rate 1.1% among 300,000; in the data active means inhibition above about 75%; inconclusive means no clear call, values can overlap the other calls; tested in HMLE shEcad cells
PP1 inh: blocks human PP1-alpha phosphatase, a PP5 counter-screen; hit rate 0.9% among 320,000; inhibition, % at 6.7 µM; purified PP1alpha, OMFP fluorescence; P62136;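 active means inhibition above the mean inhibition of all tested compounds plus 3 SD, computed separately for each screening campaign, cut at about 15% in these data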
Calb FLC: C. albicans growth modulation with fluconazole. C. albicans CaCi-2 (fluconazole-resistant clinical isolate) + fluconazole, Alamar Blue growth, 48 h. growth inhibition, % (concentration not given with the values). hit rate 0.57% among 300,000;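 active means growth inhibition above about 58% in most replicates, limit read from the data, passing the limit was not always enough; inconclusive means exactly half the replicates above a set limit; inactive means most replicates below a set limit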;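 further: all wells also contain fluconazole at 8 µg/ml as a sub-toxic cotreatment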
Each line names hits and unclear results; the compound was inactive in the other large screens.

COc1ccc(N2CCN(c3ncccc3C#N)CC2)cc1	ALR H2O2 inh 97.3 (no result: CSC inhib)
COc1ccc(NC(=O)CSc2nncn2C)cc1	none (no result: ALR H2O2 inh)
O=C(NCCc1ccccc1F)/C(=C/c1cccnc1)NC(=O)c1ccccc1	none
N#CC1=C(N)Oc2c(ccc3ccccc23)C1c1cccs1 (stereo not given)	none
C=C1CC(C(=O)N/N=C/c2ccc(O)cc2)C1	ALR H2O2 inh 99.7
C(=N\Nc1ncnc2sc3c(c12)CCC3)/c1ccncc1	none
c1ccc2c(C3=NNC(=NC4CC4)SC3)c[nH]c2c1	ALR H2O2 inh 99
Cc1cc(N=Nc2ccc(Cl)cc2)cc(CN2CCOCC2)c1O	none (no result: ALR H2O2 inh)
OC1=C(O)c2nc3cc(C(F)(F)F)ccc3nc21	ALR H2O2 inh 98.5
Nc1ccc2nc(-c3ccccc3)[nH]c2c1	ALR H2O2 inh 99
CCC(C)Nc1nc(N)c([N+](=O)[O-])c(NCc2ccccc2)n1 (stereo not given)	none (no result: PP5 primary, PP1 inh)
c1ccc(CNc2ncnc3sc4c(c23)CCCC4)nc1	ALR H2O2 inh 96.4
COc1cc(C(=O)N/N=C(\C)c2ccc(NC(=O)Cc3ccccc3)cc2)ccc1O	ALR H2O2 inh 95.5 (no result: PP5 primary, PP1 inh)
O=C(c1cc(COc2ccc(F)cc2Cl)on1)N(Cc1ccncc1)CC1CCCO1 (stereo not given)	none
CC(=O)Nc1ccc(C)c(NC(=S)Nc2ccc(F)cc2)c1	none (no result: ALR H2O2 inh)
COc1ccc(C(=O)NN/C(C)=C/C(=O)C(F)(F)C(F)(F)C(F)(F)F)cc1	CSC inhib 122.8, Calb FLC 94.4
CSc1ccc(CCNC(=O)Cn2ncc3c([nH]c4ccccc43)c2=O)cc1	none
CC(=O)Oc1ccc(C2=NN(c3ccccc3)C(c3ccccc3)C2)cc1 (stereo not given)	CSC inhib 108
CSc1nc(/C=C2\C=Nc3ccccc32)c(O)n1C	ALR H2O2 inh 85
CCN(CC)c1ccc(/C=C(/C#N)C(=O)NCc2ccccc2)o1	none
CCCC(=O)Nc1sc(C(=O)Nc2cccc(N)c2)c(C)c1C(=O)OC	ALR H2O2 inh 98.3
O=C(CSc1nnc(-c2ccncc2)n1Cc1ccco1)Nc1nccs1	none
O=C(O)CCCC(=O)N1CCc2cc(S(=O)(=O)N3CCc4ccccc43)ccc21	none
CCN(CC)S(=O)(=O)c1ccc(N/N=C/c2ccc(O)cc2)nc1	ALR H2O2 inh 99.4 (no result: CSC inhib)
COc1ccc(NC(=O)CSc2nc(O)cc(=O)n2C)cc1	ALR H2O2 inh 99
O=C(COc1ccc(Cl)cc1Cl)N/N=C/c1ccc[nH]1	CSC inhib 79
Cc1cc(N(C)C)ccc1N=Nc1ccc(N)cc1	none
COc1ccc2nc(Nc3ccccc3)sc2c1	ALR H2O2 inh 94 (no result: CSC inhib)
CCN(CC)CC(=O)Nc1ccc(/C(C)=N/NC2=NCCN2)cc1	none
COC(=O)C1C(O)=C(C(C)=N)C(=O)CC1(C)C (stereo not given)	ALR H2O2 inh 98
CNC(=O)c1cc(C(=O)c2ccc(Cl)cc2)c(Br)[nH]1	none
COC(=O)c1ccccc1OCC(=O)N1CCN(c2ccc(OC)cc2)CC1	ALR H2O2 inh 88.5
Cc1cc2cc(CNS(=O)(=O)c3ccccc3)ccc2n1C	ALR H2O2 inh 96
CC1=CC(C)(C)Nc2ccc(C)cc21	none
O=C(CN1CC[n+]2c(-c3cccs3)csc21)c1ccc(-c2ccccc2)cc1	none
COc1ccc(-c2nc(CN3CCN(c4ccccc4OC)CC3)c(C)o2)cc1	none
NCCSc1c(-c2ccc(F)cc2)[nH]c2ccccc12	none
Cn1c(SCC(=O)NCc2ccc(F)cc2)ncc(C(=O)Nc2ccccc2)c1=O	none
O=C(N/N=C/c1cn(-c2ccccc2)nc1-c1cc2ccccc2o1)c1c[nH]c2ccccc12	none
O=[N+]([O-])/C(C(Cl)=C(Cl)Cl)=C(/Sc1ccccc1)N1CCCCC1	ALR H2O2 inh 92
CC(=O)/C(=N/Nc1cccc(Cl)c1)N1CCOCC1	ALR H2O2 inh 98.2
O=C(CSCc1ccccc1Br)NC1CC1	ALR H2O2 inh 98
CC(=O)Nc1ccc(NC(=O)CSc2nccn2Cc2ccccc2)cc1	none
CCOC(=O)N1CCN(CC(=O)N2c3ccccc3Sc3ccccc32)CC1	none (no result: ALR H2O2 inh)
Cc1cccc([C@@H]2[C@@H]3C(=O)N(Cc4ccccc4)C(=O)[C@@H]3[C@]3(Cc4ccc(Cl)cc4)C(=O)N(c4ccccc4)C(=O)N23)c1	none (no result: ALR H2O2 inh)
O=C(CN(c1cccc(C(F)(F)F)c1)S(=O)(=O)c1ccc(Cl)c([N+](=O)[O-])c1)NCc1ccccc1	CSC inhib 85.3
NNC(=O)c1ccc(COc2cccc3cccnc23)cc1	ALR H2O2 inh 98, Calb FLC inconclusive
Cc1c(N=Cc2ccc[nH]2)c(=O)n(-c2ccccc2)n1C	ALR H2O2 inh 97
COc1ccc(N2CCN(C(=O)CCNS(=O)(=O)c3ccccc3)CC2)cc1	ALR H2O2 inh 98.4
COc1ccc(Cn2cccc(NC(=O)Nc3ccc(F)cc3)c2=O)cc1	none
NS(=O)(=O)c1ccc(NC(=S)NCc2ccc(Cl)cc2)cc1	none
CCOC(=O)C(=Cc1ccc(OCc2ccc([N+](=O)[O-])cc2)c(OC)c1)C(=O)OCC	CSC inhib 116.0
C=CCNC(=S)NNC(=O)c1cc(O)ccc1O	ALR H2O2 inh 99
Cc1ccc2occ(/C=N/NC(=O)c3ccccc3Br)c(=O)c2c1	none
COC(=O)c1ccc(NC(=S)NNC(=O)c2ccccc2)cc1	ALR H2O2 inh 92
O=C(NCc1ccco1)c1nc2c(nnn2Cc2ccccc2Cl)c(=O)[nH]1	CSC inhib 94.1
CCCNC(=O)C12CCC(C)(c3nc4cc(C)c(C)cc4nc31)C2(C)C (stereo not given)	Calb FLC 110.3
COc1cc(/C=C/C(=O)c2ccc([N+](=O)[O-])o2)ccc1O	ALR H2O2 inh inconclusive
COc1ccc(N=C2C(=O)Nc3ccccc32)cc1	ALR H2O2 inh 86
O=C(CN(c1ccc(Br)cc1)S(=O)(=O)c1ccc(Cl)c([N+](=O)[O-])c1)NCCc1ccccc1	none
C=CCSc1nnc(Cc2cc(=O)[nH]c(=O)[nH]2)n1-c1cc(C)ccc1C	none
Cc1cccc(NC(=O)CSCC(=O)Nc2ccccc2N2CCCC2)c1	ALR H2O2 inh 99
COc1ccc(N2CCN(C(=O)c3ccc4c(c3)NC(=O)C(CSCc3cccc(F)c3)N4)CC2)cc1 (stereo not given)	PP1 inh 33
COc1ccc(CNC(=O)CSc2nnc3c(n2)[nH]c2ccccc23)cc1	none

Source: PubChem BioAssay
